Reference: ChEMBL document CHEMBL3988442, “University of Dundee, Small-Polar-MMV Screening Library” (2021)
Hit rate of the full screen: of about 48,000 compounds, about 13,000 (27%) showed an effect of 50% or more. The list shows a part of the results.

System: Wolbachia pipientis
Test: Anti-Wolbachia Cell-Based Screen
Format: functional
Set-up: scale not given: in the data most compounds retested in dose-response had high values
Settings: 5 µM

SMILES | Percent Effect [%]
CC(=O)N1CCC(N[C@@H]2CC[C@@H]2NS(=O)(=O)c2cccnc2)CC1 | -3.734
O=C1CCC2(CCCN(c3ncnc4[nH]cnc34)C2)CN1CCCO (centres undefined) | -3.767
CC(C)NC(=O)N1CCN(CC2CC2)CC2(CC(=O)N(C)C2)C1.O=C(O)C(F)(F)F (centres undefined) | 10.52
Cc1n[nH]c(NC(=O)c2ccc(COCC(F)(F)F)cc2)c1C | 90.05
OCC1CCCN(c2ncnc3c2Cc2ccccc2OC3)C1 (centres undefined) | 5.574
O=C(C1CC1)N1CCc2c(ncnc2NCCc2nc3c(s2)CCC3)C1 | 7.369
COc1cc(NCc2ncc[nH]2)ccc1Br | 2.622
O=S(=O)(NCc1ccccc1Cn1cncn1)N1CCCCCC1 | 113.8
CC(C)[C@H](NS(C)(=O)=O)C(=O)NCc1cc(-c2ccco2)n[nH]1 | 84.23
NC(=O)c1cc2c(nc1-c1ccc3c(c1)CCO3)CCC2 | 1.16
CCOC(=O)c1ccc(CNC(=O)c2ccon2)o1 | 45.33
O=C(NCCN1CCNC1=O)c1cnc(-c2cccnc2)nc1 | 91.56
O=C(NCCNc1ccccn1)N1CCSCC1 | 1.97
CCNC(=O)[C@@H]1C[C@@H](N)CN1Cc1ccc(Sc2ccc(C)cc2)o1 | 5.501
COc1cc(CC2CC(c3ccc4c(c3)OCO4)=NO2)cc2c1OCO2 (centres undefined) | 92.75
O=C(c1[nH]nc(C2CC2)c1Cl)N1CCCC1 | -9.749
Cc1cc(C)c2c(N3CCC(C(=O)N4CCOCC4)CC3)ncnc2n1 | 125.4
Cc1nccn1CC1CCCN1S(=O)(=O)Cc1ccon1 (centres undefined) | 0.377
Cc1nc(S(=O)(=O)N2CCc3[nH]nc(CCC(C)C)c3C2)cn1C | 14.04
Cc1n[nH]c(C)c1NC(=O)CN1CCCC1c1noc(C(C)C)n1 (centres undefined) | 106.9
CC(=O)N1C[C@@H](c2ccsc2)[C@@H]2CN(Cc3ccccc3)CC[C@@H]21 | 3.604
CCOc1ncccc1C(=O)N1CCCCC1c1nccs1 (centres undefined) | 4.622
COc1cccc(CN(C)C(C)c2nccs2)c1OCCn1ccnc1 (centres undefined) | -3.505
Cc1nn(C)cc1CN1CCCCCC1c1ccccc1Cl (centres undefined) | 134.4
CN1CC(=O)N(c2ccsc2)CC12CCN(Cc1nccn1C)C2 (centres undefined) | 2.996
O=C(O)C(F)(F)F.O=C(O)C(F)(F)F.c1ccc(OCC2CC3(CCN(c4ncccn4)CC3)CO2)nc1 (centres undefined) | 3.683
CCOCCN1CCN(CC(=O)NC2(C#N)CCCC2)CC1CC (centres undefined) | -13.43
Cc1ccc(S(=O)(=O)N2CCC(Oc3cccnn3)CC2)c(C)c1 | -2.974
O=C(O)C(F)(F)F.O=C([C@@H]1COC[C@H]2CN(C3CCOCC3)C[C@H]21)N1CCCCO1 | -37.74
